Screening results from PubChem.
PINK1 expr mod: A Quantitative High throughput Screen to Identify Chemical Modulators of PINK1 Expression; hit rate 0.2% among 410,000; PINK1 immunofluorescence, high-content cytometry, 24 h; Potency, µM (top dose mostly 76.6 µM), usual class: activators; AID 624263, 2012; active means well fitted activation curve with a large enough effect; inconclusive means small, poorly fitted or top-dose-only effect; cell line not stated here; further: nearly all actives have a fitted effect of over 65% in size
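Cells are seeded, rested 12 hours, then given compound at five concentrations or DMSO for 24 hours. After fixation, blocking and antibody staining, PINK1 amount and mitochondrial localization are scored; CCCP serves as control.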
MCF10A rerep: A quantitative high throughput screen for small molecules that induce DNA re-replication in MCF 10a normal breast cells. hit rate 2.9% among 350,000. Potency, µM (series often up to 46.1 µM), actives largely listed as activators. MCF 10A DNA re-replication, Hoechst nuclear intensity, 48 h; further: nearly all actives have a fitted effect of over 50% in size
KB-3-1 tox: qHTS assay for MDR1-selective chemotherapeutics: Primary screen using the parental adenocarcinoma cell KB-3-1 | KB-3-1 viability, CellTiter-Glo ATP luminescence, 72 h | Potency, µM (highest dose often 46.1 µM), most hits filed as cytotoxic | hit rate 1.4% among 400,000 | AID 1347075, 2019; further: nearly all actives have a fitted effect of over 60% in size
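Using CellTiter-Glo luminescence, growth of non-resistant KB-3-1 adenocarcinoma cells is assessed 72 h after pin-tool compound addition at 37 °C. Normalized responses across the concentration series yield fitted curves.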
SW480 rerep: A quantitative high throughput screen for small molecules that induce DNA re-replication in SW480 colon adenocarcinoma cells; SW480 DNA re-replication, Hoechst DNA content imaging, 48 h; Potency, µM (titrated, usually from 46.1 µM), most hits filed as activators; hit rate 1.8% among 340,000; further: nearly all actives have a fitted effect of over 55% in size
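Compounds, transferred as 23 nL by pin tool, were incubated with cells for 48 hr; DNA content per nucleus was then quantified by Hoechst staining and fluorescence plate imaging.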
KB-V1 MDR tox: qHTS assay for MDR1-selective chemotherapeutics: Primary screen using the drug-selected MDR subline cells KB-V1; Potency, µM (series often up to 46.1 µM), usual class: cytotoxic; hit rate 3.4% among 400,000; AID 1347076, 2019; KB-V1 MDR cells viability, CellTiter-Glo, 72 h; further: nearly all actives have a fitted effect of over 60% in size
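Cells of the MDR subline KB-V1 are plated, dosed with compound at multiple concentrations, and incubated 72 h at 37 degrees C; CellTiter-Glo is then added and luminescence read after 10 min.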
Of the large screens only hits and unclear results are named; the others gave an inactive call; ! = not active in a repeat. Rows were chosen to be rich in hits. Some 6.7% of all compounds tested hit in one or more screens of this group. Unless noted, the call rests on the fitted dose curve; in most records, active means well fitted curve in the direction sought with a large enough effect; inconclusive means small, poorly fitted or top-dose-only effect, or another doubt; inactive means no such curve, though single readings can be large; an effect the other way counts as inactive or inconclusive.

Cc1ccc(/C=C2\SC(=S)N(C3CCS(=O)(=O)C3)C2=O)cc1 (configuration not stated)	SW480 rerep 0.0052µM
Cc1cc(C)n(CC(O)COc2ccc(Cl)cc2Cl)n1 (configuration not stated)	KB-3-1 tox inconclusive, KB-V1 MDR tox 10µM
CC(CC(=O)Nc1ccc2c(c1)c(=O)n(C)n2Cc1ccc(F)cc1)C(F)(F)F (configuration not stated)	none (no result: MCF10A rerep, SW480 rerep)
COc1ccc(CC2C(=O)NC(C)C(=O)N(C)C3Cc4ccc(cc4)Oc4cc(ccc4O)CC(C(=O)NC(C)C(=O)NC(C)C(=O)N2C)N(C)C3=O)cc1 (configuration not stated)	MCF10A rerep inconclusive, KB-3-1 tox 0.23µM, SW480 rerep 4.6µM
COc1ccc(C(=O)NCCS(=O)(=O)N2CCc3ccccc3C2)cc1	none
COc1ccc(/C=C\C(=O)c2c(O)ccc3c(C)cc(=O)oc23)cc1	MCF10A rerep inconclusive, KB-3-1 tox 23µM, KB-V1 MDR tox inconclusive
COCCNC(=O)/C(C#N)=C/c1cccc(/C=C(\C#N)C(=O)NCCOC)c1	MCF10A rerep 20.6µM, KB-3-1 tox inconclusive, SW480 rerep inconclusive
Cc1ccc(CNC(=O)c2cc(-c3ccccc3)nn2CC2CC(c3cccc([N+](=O)[O-])c3)=NO2)cc1 (configuration not stated)	none
COc1ccc2[nH]c(=O)c(CN(CC3CCCO3)C(=O)Nc3ccc(F)cc3)cc2c1 (configuration not stated)	MCF10A rerep inconclusive, KB-3-1 tox 13µM, KB-V1 MDR tox 2.6µM
CCCC[C@@H]1CNC(=O)C(=O)N1CCCC	none (no result: MCF10A rerep, SW480 rerep)
CCCc1[nH]n(-c2ccc(F)cc2)c(=O)c1C=NCC1CCCO1 (configuration not stated)	none
CCOc1cc(/C=C/c2ccc3cccc([N+](=O)[O-])c3n2)ccc1OCC(=O)N(C)C	KB-3-1 tox inconclusive, SW480 rerep inconclusive, KB-V1 MDR tox 18µM
CCCCN1C=C(C(=O)OC)C(c2ccccc2C(F)(F)F)C(C(=O)OC)=C1	MCF10A rerep 2.9µM, SW480 rerep 9.2µM
COc1cc2nc(N3CCCCC3)nc(NC(C)C)c2cc1OC	none (no result: MCF10A rerep, KB-3-1 tox, SW480 rerep, KB-V1 MDR tox)
CN(c1ccc(C(=O)NCCCn2ccnc2)cc1)S(C)(=O)=O	none
Cc1ccc(F)cc1CNC(=O)c1sc2ncnc(NCC3CCCO3)c2c1C (configuration not stated)	none (no result: MCF10A rerep, KB-3-1 tox, SW480 rerep, KB-V1 MDR tox)
O=C(Cc1ccc(NC2=NC3CS(=O)(=O)CC3S2)cc1)N1CCN(c2ccc(F)cc2)CC1 (configuration not stated)	none
CCc1c(C)sc(NC(=O)CCc2ccc(OC)cc2)c1C(N)=O	KB-V1 MDR tox 20.6µM
CN(C)c1ccc(C(CNC(=O)c2ccc(C(C)(C)C)cc2)N2CCCC2)cc1 (configuration not stated)	KB-3-1 tox inconclusive (no result: MCF10A rerep, SW480 rerep)
Cc1ccc(NC(=O)CSc2nc(=O)n(CCN3CCOCC3)c3c2CCC3)c(C)c1	none (no result: MCF10A rerep, KB-3-1 tox, SW480 rerep, KB-V1 MDR tox)
COCCNC(=O)C1(C)Cc2c(-c3ccc4c(c3)OCO4)ccnc2O1 (configuration not stated)	KB-3-1 tox inconclusive (no result: MCF10A rerep, SW480 rerep)
Cc1cc(C)c2c(N)c(C(=O)Nc3ccccc3Br)sc2n1	MCF10A rerep 5.8µM, SW480 rerep 18.4µM
COc1ccccc1CNc1ncnc2sccc12	KB-3-1 tox inconclusive, KB-V1 MDR tox 5.17µM
COc1cccc(/C=N/Nc2ccnc(=O)[nH]2)c1O	MCF10A rerep inconclusive, KB-3-1 tox 4.61µM, SW480 rerep inconclusive, KB-V1 MDR tox inconclusive
Cn1cc(CN2CCN(c3ncccn3)CC2)c(-c2cccc(Cl)c2)n1	MCF10A rerep 21µM, KB-V1 MDR tox inconclusive
CC(C)CC(NC(=O)C1CCCCC1)C(=O)N1CCN(c2ccccn2)CC1 (configuration not stated)	KB-V1 MDR tox 2.6µM
CC(=O)Nc1cccc(OCC(=O)Nc2ccccc2)c1	none
CCc1ccccc1NC(=O)c1sc2nc(C)cc(C)c2c1N	MCF10A rerep inconclusive, SW480 rerep inconclusive, KB-V1 MDR tox inconclusive
CCCCOc1ccc(CNC(=O)c2ccc(NC(=O)N3CCCCc4ccccc43)cc2)cc1	none (no result: MCF10A rerep, SW480 rerep)
Cn1c(=O)c2c(nc(CN3CCc4ccccc4C3)n2Cc2ccc(Cl)cc2)n(C)c1=O	MCF10A rerep inconclusive
CCc1ccc(N2C(=O)C(Cl)=C(Nc3ccc(C(=O)N4CCCC4)cc3)C2=O)cc1	MCF10A rerep 10.3µM, SW480 rerep inconclusive
CCN(CC)C(=O)CSc1nc2ccccc2c(=O)n1CC	none
CCOC(=O)[C@@H](CCc1ccccc1)N[C@H](C)C(=O)N1[C@H](C(=O)O)C[C@@H]2CCC[C@@H]21	KB-V1 MDR tox inconclusive
C=CCn1c(-c2cccn(Cc3ccccc3)c2=O)n[nH]c1=S	none
COC(=O)C1CCN(Cc2ccc3c(c2)CN(C(=O)c2ccc4nc(C)c(C)nc4c2)CCO3)CC1	none (no result: MCF10A rerep, KB-3-1 tox, SW480 rerep, KB-V1 MDR tox)
CCCCOc1ccccc1C1C(C(=O)OC)=C(C)N(C)C(C)=C1C(=O)OC	KB-V1 MDR tox 9.2µM
CCCN1CNc2c(c(=O)[nH]c(=S)n2CCc2ccccn2)C1	none (no result: MCF10A rerep, KB-3-1 tox, SW480 rerep, KB-V1 MDR tox)
CCCCn1c(=N)n(CCOc2ccccc2OC)c2ccccc21	none (no result: MCF10A rerep, KB-3-1 tox, SW480 rerep, KB-V1 MDR tox)
CCC(=O)N/N=C/c1ccc(-c2ccc([N+](=O)[O-])cc2)o1	none
CSc1ccc(CCNC(=O)C2=C(C)C(=O)OC23CCCCC3)cc1	none (no result: MCF10A rerep, KB-3-1 tox, SW480 rerep, KB-V1 MDR tox)
COc1ccc(/C=C/C(=O)c2c(O)ccc3c(C)cc(=O)oc23)cc1	MCF10A rerep 21µM
COc1ccc(CCNC(=O)C(=O)NCC2CCCN2S(=O)(=O)c2cccs2)cc1 (configuration not stated)	none
COc1ccc(OCCCC(=O)Nc2cc(S(=O)(=O)N3CCCCC3)ccc2C)cc1	SW480 rerep inconclusive
Cc1ccc(-n2nc3ccc(N)cc3n2)cc1	MCF10A rerep inconclusive, SW480 rerep 16µM
CC(CCCC(C)(C)O)NC(=O)c1cc(COc2ccc3ncccc3c2)on1 (configuration not stated)	KB-3-1 tox inconclusive, KB-V1 MDR tox 5.8µM
CCOC(=O)N1CCN(C(=O)COC(=O)c2ccc(Cl)nc2)CC1	MCF10A rerep inconclusive (no result: KB-3-1 tox, KB-V1 MDR tox)
CC(C)Cn1c(=O)c2c(nc3n2CCCN3CCc2ccccc2)n(C)c1=O	KB-V1 MDR tox 10µM
Cc1ccc(-c2cc(C(=O)N3CCN(c4ncccn4)CC3)c3ccccc3n2)cc1	MCF10A rerep inconclusive, KB-V1 MDR tox inconclusive
COc1ccc(S(=O)(=O)Nc2ccccc2OC)cc1NC(=O)Cc1cccs1	none
O=C(c1cccc(F)c1)N1CCC[C@@]2(CCN(C(c3ccccc3)c3ccccc3)C2)C1	none (no result: MCF10A rerep, KB-3-1 tox, SW480 rerep, KB-V1 MDR tox)
CCCOc1ccc(NC(=O)CC2C(=O)N(c3ccccc3)C(=O)N2CCC(C)C)cc1 (configuration not stated)	none (no result: MCF10A rerep, KB-3-1 tox, SW480 rerep, KB-V1 MDR tox)
COc1ccc(S(=O)(=O)N2CCN(C(=O)C3CC(=O)N(c4ccccc4F)C3)CC2)cc1OC (configuration not stated)	KB-V1 MDR tox inconclusive
CC(NCc1ccc2c(c1)OCO2)C(=O)N1CCc2ccccc21 (configuration not stated)	SW480 rerep inconclusive, KB-V1 MDR tox 5.2µM
